Compound activity: PubChem BioAssay, several laboratories
A selection: hits, their analogues and other compounds. The true share with any hit is near 2%.
PLAP activator – activators of human placental alkaline phosphatase | purified PLAP enzyme, luminescent substrate read-out; stronger effect = higher value | 96,000 tested, 1.2% active | activation fold at 20 µM | P05187; in the data active means activation fold above about 2
Target sequence (P05187 whole entry, looked up): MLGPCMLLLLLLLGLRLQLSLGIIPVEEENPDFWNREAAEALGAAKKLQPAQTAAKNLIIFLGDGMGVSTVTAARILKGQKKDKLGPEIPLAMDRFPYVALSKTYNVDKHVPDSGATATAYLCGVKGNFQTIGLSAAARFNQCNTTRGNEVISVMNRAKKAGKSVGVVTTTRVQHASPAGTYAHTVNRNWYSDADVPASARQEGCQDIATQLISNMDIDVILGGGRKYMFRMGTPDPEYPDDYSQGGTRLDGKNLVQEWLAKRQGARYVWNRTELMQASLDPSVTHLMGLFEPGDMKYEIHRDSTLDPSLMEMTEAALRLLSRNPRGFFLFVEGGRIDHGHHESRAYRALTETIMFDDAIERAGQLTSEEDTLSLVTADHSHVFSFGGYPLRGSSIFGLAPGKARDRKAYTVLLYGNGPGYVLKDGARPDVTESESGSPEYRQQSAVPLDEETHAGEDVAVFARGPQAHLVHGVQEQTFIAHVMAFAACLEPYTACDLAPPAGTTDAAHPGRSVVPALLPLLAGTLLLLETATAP
VCAM1 TNFa inh – reduces TNF alpha induced VCAM1 expression in HUVEC; 95,000 tested, 0.48% active; inhibition, % at 2 µM; HUVEC TNFa-induced VCAM-1 immunofluorescence, high-content imaging; AID 802;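 active means inhibition above the batch mean plus 3 SD, with images confirmed as a hit by eye, cut at about 37% in these data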;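 further: 0% = TNF-stimulated DMSO wells and 100% = unstimulated control wells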
HUVEC tox TNFa – toxic to HUVEC cells under TNF alpha stimulation; 93,000 tested, 0.17% active; cell count reduction, % at 2 µM; HUVEC TNFalpha-stimulated, Hoechst cell count, imaging;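 active means cell count reduction exceeding the screen mean by over 5 SD, scaled to untreated wells per plate, cut at about 78% in these data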;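 further: cells counted after 24 h of TNF alpha exposure following the 1 h pretreatment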
E-sel TNF inh – TNF alpha driven E-selectin expression inhibition; HUVEC TNFa-induced E-selectin immunofluorescence, high content; inhibition, % at 2 µM; 120,000 tested, 0.71% active;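 active means inhibition above the batch mean plus 3 SD, and confirmed as a hit on visual image review, cut at about 43% in these data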;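 further: 0% = TNF-stimulated DMSO wells and 100% = unstimulated control wells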
cytoskel mod – alters cytoskeleton assembly in HUVEC cells; HUVEC TNFa F-actin phalloidin imaging, high content; inhibition, % at 2 µM; 91,000 tested, 0.18% active; AID 836;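 active means inhibition above the batch mean plus 3 SD and confirmed as a hit by visual image inspection, cut at about 30% in these data, passing the limit was not always enough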
* = called active by the depositor; x = no result given.

SMILES | PLAP activator | VCAM1 TNFa inh | HUVEC tox TNFa | E-sel TNF inh | cytoskel mod
COc1ccc(C2C/C(=N\O)C(C)(C)O2)cc1 (centres undefined) | 1.1 | -3 | 20 | x | 2
CCN(CC)S(=O)(=O)c1ccc(NC(=O)C2c3ccccc3Oc3ccccc32)cc1 | x | x | x | 9 | x
C=CC(=O)Nc1ccc(Br)cc1 | 0.9 | 52* | 5 | 12 | -2
COC(=O)/C=C/S(=O)(=O)c1ccc(NC(C)=O)cc1 | 0.9 | 1 | -26 | 92* | -6
CCNC(=S)N/N=C/c1cccs1 | 1.2 | -8 | -35 | -4 | -5
CCOc1ccccc1N1CCN(C(=O)c2cccc(-c3ccc(O)cc3)c2)CC1 | 1.6 | 44* | -1 | 2 | 23
Clc1ccc(OCc2nnc(SCc3nc4ccccc4[nH]3)n2Cc2ccco2)cc1 | 1.4 | -2 | -40 | x | -2
Cc1sc2ncnc(SCC(=O)c3ccc4c(c3)OCCO4)c2c1-c1ccccc1 | x | x | x | -17 | x
Cc1ccc(NC(=O)N2CCN(Cc3ccc4c(c3)OCO4)CC2)cc1 | 2* | 7 | -36 | 15 | x
CCn1c(-c2cc(-c3ccc(C)cc3)nc3ccccc23)n[nH]c1=S | x | x | x | -12 | x
COc1ccc(/C(O)=C2/C(=O)C(=O)N(Cc3cccnc3)C2c2ccncc2)cc1F (centres undefined) | 0.9 | 4 | 37 | 70* | -11
CCOC(=O)c1cn2nc(-c3ccc(OCC)cc3)cc2nc1C1CCN(C(=O)OC(C)(C)C)CC1 | 1.2 | -14 | 0 | 5 | -12
Cc1ccc(OCc2nc(-c3ccccn3)n[nH]2)cc1 | 2.6* | -7 | 6 | -9 | 3
COc1ccc2ccccc2c1C1CC(=O)N2CN(C3CCCCC3)CSC2=C1C#N (centres undefined) | 1.6 | 16 | -14 | x | -1
Cc1ccccc1-c1cc(-c2ccccc2O)on1 | 1 | 47* | 2 | 2 | -30
Cc1nc(N2CCN(c3ccccc3)CC2)c2c3c(sc2n1)CCC3 | 1.5 | x | x | x | x
COc1ccc(C(=O)c2ccc(N(C)C)cc2)c2ccccc12 | x | 60* | 54 | -4 | 27
COc1ccc(CN(C)C(C)C(=O)Nc2ccc(S(=O)(=O)N3CCCC3)cc2)c(OC)c1OC (centres undefined) | x | x | x | -11 | x
CCC(OC(=O)CC1Sc2ccccc2NC1=O)C(=O)NCC1CCCO1 (centres undefined) | 2* | x | x | -38 | 30
O=C(/C=C/Nc1cccc(C(F)(F)F)c1)c1ccc(Oc2ncccn2)cc1 | 1 | -27 | -38 | 64* | 4
CCCc1nc2ccccc2c(=O)n1/N=C/c1c(C)[nH]n(-c2ccc(C)cc2)c1=O | 2.1* | 2 | -14 | x | 0
c1ccc2[nH]c(NC3=NCCC3)nc2c1 | 2.1* | 8 | -17 | x | 34
O=C(NNC1=C(C(=O)C(F)(F)F)CCC1)c1cccc(O)c1 | x | 8 | -12 | -28 | -5
COc1ccc(NC(=O)CC23CC4CC(CC(C4)C2)C3)cn1 | x | x | x | 24 | x
CCOC(=O)N1CCN(S(=O)(=O)c2ccc(OCC)cc2)CC1 | 1 | 19 | -20 | x | -13
SMILES | PLAP activator | VCAM1 TNFa inh | HUVEC tox TNFa | E-sel TNF inh | cytoskel mod
CCc1nc2oc3ccccc3c(=O)c2c(=O)n1CCOC | 0.9 | 87* | 97* | x | -43
COc1ccc(-n2nnnc2-c2cnc3cc4c(cc3c2C)OCO4)cc1 | 1 | 10 | -1 | -32 | -5
Cc1scc(C(=O)NNC(=S)NCC2CCCO2)c1C (centres undefined) | 2.2* | 5 | 29 | -7 | 1
CCOC(=O)N1CCC(NC(=O)c2ccc(CNS(=O)(=O)c3ccc(F)cc3)cc2)CC1 | 1.2 | -9 | -51 | x | 76*
Fc1ccc(CSc2nc3ccccc3[nH]2)cc1 | 0.7 | -8 | -15 | 0 | 6
COCCn1c(N)c(C(=O)NCC2CCCO2)c2nc3ccccc3nc21 (centres undefined) | 1.5 | 12 | -16 | x | 12
CC(C)c1ccc(NC(=O)N(CCc2nc3ccccc3[nH]2)C2CCCC2)cc1 | 0.8 | -10 | -10 | -7 | 28
CCc1ccc(-n2c(O)cnc2Nc2nc(C)cc(C)n2)cc1 | 2.7* | 7 | -10 | x | -1
